Laboratory results from PubChem BioAssay (NCI).
The panel holds about 79,000 compounds, 15% with a hit somewhere; the sample as a whole holds those more often. Calls of active or inactive are those of the source. No stated cut-off is given here; in the data, active means growth inhibition above about 70%; inactive means the rest.

Experiment: NCI Yeast Anticancer Drug Screen. Data for the mec2-1 strain (AID 157)
Conditions: S. cerevisiae mec2-1 strain, at 50.0 µM, hits give high values
Procedure, shortened: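 Test agents were screened against the mec2-1 yeast strain, with defined DNA repair or cell cycle alteration. Growth was scored as inhibition against vehicle-only controls.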

| Structure (SMILES) | growth inhibition |
| --- | --- |
| CCOC(=O)c1c(N)sc2c1C(C(=O)OCC)CCC2 (stereo not given) | -10.7% (inactive) |
| Cc1cc(N(CCCOS(C)(=O)=O)CCCOS(C)(=O)=O)ccc1C=Nc1cc(Cl)c(O)c(Cl)c1 | 21.4% (inactive) |
| COc1ccc2c(c1)OC[C@@H]1c3cc(NS(=O)(=O)c4ccccc4)cc(OC)c3O[C@H]21 | 32.5% (inactive) |
| CC(NC(=O)N=Nc1ccccc1)C(=O)O (stereo not given) | -8.95% (inactive) |
| O=C1CSC(/C(=C\c2ccc(Cl)cc2)c2nc3ccccc3[nH]2)=N1 | 11.2% (inactive) |
| Oc1ccc(Br)cc1/C=N\NC(=S)Nc1ccc2cn[nH]c2c1 | 23.9% (inactive) |
| Cc1cc2c(cc1C)NC(C)CC(=O)N2 (stereo not given) | -13.1% (inactive) |
| COC(=O)/C=C/C(=N/N(C)c1ccccc1)c1ccccc1 | -0.2% (inactive) |
| Fc1ccc(C=C2c3ccccc3-c3ccccc32)cc1 | 4.5% (inactive) |
| COC(=O)Nc1nc2ccc(-n3c(C)nc4ccccc4c3=O)cc2[nH]1 | -0.45% (inactive) |
| CCOC(=O)c1sc(N)nc1O | -0.3% (inactive) |
| COc1ccccc1NC(=O)Cc1nc(=O)[nH]c(=O)[nH]1 | -37.7% (inactive) |
| CCCCCCCCSC(SCCCCCCCC)=C1C(=O)N(c2ccccc2)N=C1C | -12.3% (inactive) |
| NC(=O)/C(=N/O)c1ccccc1 | 13.2% (inactive) |
| O=C1CN(CCN2CCCCC2)CC(=O)N2CCCCN12 | -7.15% (inactive) |
| CC1=NOC(=O)/C1=C/c1ccc(C)cc1 | 20.8% (inactive) |
| CC(=O)Nc1ccc(S(=O)(=O)c2ccc(NC(C)=O)cc2)cc1 | -10.1% (inactive) |
| CCN(CC)CCOc1cccc(Oc2ccccc2)c1 | 62.7% (inactive) |
| COc1cccc2c1c1ccc3c(c1n2C)C(=O)C=CC3=O | 22.6% (inactive) |
| CCn1c(=O)c2[nH]c(-n3c(Cl)nc4c3c(=O)n(CC)c(=O)n4CC)nc2n(CC)c1=O | 2.8% (inactive) |

| Structure (SMILES) | growth inhibition |
| --- | --- |
| C/C(=N\NS(=O)(=O)c1ccc(C)cc1)P(=O)(O)O | -13.4% (inactive) |
| Cc1ccc2ccccc2[n+]1CC(=O)c1ccc([N+](=O)[O-])cc1 | -30.8% (inactive) |
| COc1ccc(NC(=O)CCc2cc(C(C)(C)C)n[nH]2)cc1 | -15.8% (inactive) |
| CS/C(=C\c1ccc2cc(C)ccc2[n+]1C)N1CCOCC1 | -3.85% (inactive) |
| C=C(CN(C)C)c1ccccn1 | -5.45% (inactive) |
| CC(C)(C)c1cc(C(=O)O)c2c(c1)C(=O)OC2(c1ccccc1)c1ccccc1C(=O)O (stereo not given) | 7.6% (inactive) |
| Cc1cc(=O)oc2c(CNC(CC(C)C)C(=O)O)c(O)ccc12 (stereo not given) | -32.3% (inactive) |
| COC(=O)CC(C)N(c1cccc(Cl)c1)S(=O)(=O)c1ccc(C)cc1 (stereo not given) | 7.1% (inactive) |
| CC(=C/c1ccccc1)/C=C1/NC(=S)N(CN2CCCCCC2)C1=O | -22.1% (inactive) |
| Cc1cc(NCCN(C)C)nc(Nc2ccc(Cl)cc2)n1 | 19.4% (inactive) |
| CC(CCC(=O)O)[C@H]1CCC2[C@@H]3CC[C@@H]4CC(O)CC[C@]4(C)C3CC[C@@]21C (stereo not given in full) | -18.1% (inactive) |
| CC/C(C=O)=C\NC(=O)Nc1ccccc1 | -21.6% (inactive) |
| C=CCNC(=O)CCCCCCC/C=C\CCCCCCCC | -8.5% (inactive) |
| N#C/C(=C\c1cccs1)C(=O)c1ccco1 | 4.65% (inactive) |
| c1ccc2c(c1)OP1(=NP3(=NP4(=NP5(=N1)Oc1ccccc1-c1ccccc1O5)Oc1ccccc1-c1ccccc1O4)Oc1ccccc1-c1ccccc1O3)Oc1ccccc1-2 | 6.3% (inactive) |
| CN(C)C(=O)C1Cc2ccccc2CC1C(=O)N(C)C (stereo not given) | -0.55% (inactive) |
| CCCCCC(O)(CCCC)CCCC | -5.6% (inactive) |
| COc1cc(OC)c(C(=O)/C=C/c2ccncc2)cc1C(=O)O | -14.6% (inactive) |
| C[C@H]1CC[C@@H](C(C)(C)O)CC2=C1CC[C@@H]2C | -44.4% (inactive) |
| Cn1c(N2CCCC2)c(C=O)c(=O)n(C)c1=O | 1.45% (inactive) |

Experiment: NCI Yeast Anticancer Drug Screen. Data for the sgs1 mgt1 strain (AID 161);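 further: 0% = growth of cultures given vehicle only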
Conditions: S. cerevisiae sgs1 mgt1 strain, at 50.0 µM, hits give high values
Procedure, shortened: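 Read-out: growth inhibition vs vehicle controls. Cells: mutant yeast strain deficient in DNA damage repair.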

| Structure (SMILES) | growth inhibition |
| --- | --- |
| CCOC(=O)c1c(N)sc2c1C(C(=O)OCC)CCC2 (stereo not given) | 3.95% (inactive) |
| Cc1cc(N(CCCOS(C)(=O)=O)CCCOS(C)(=O)=O)ccc1C=Nc1cc(Cl)c(O)c(Cl)c1 | 62.8% (inactive) |
| COc1ccc2c(c1)OC[C@@H]1c3cc(NS(=O)(=O)c4ccccc4)cc(OC)c3O[C@H]21 | 47.8% (inactive) |
| CC(NC(=O)N=Nc1ccccc1)C(=O)O (stereo not given) | -9.6% (inactive) |
| O=C1CSC(/C(=C\c2ccc(Cl)cc2)c2nc3ccccc3[nH]2)=N1 | -4.15% (inactive) |
| Oc1ccc(Br)cc1/C=N\NC(=S)Nc1ccc2cn[nH]c2c1 | 47.8% (inactive) |
| Cc1cc2c(cc1C)NC(C)CC(=O)N2 (stereo not given) | 4.2% (inactive) |
| COC(=O)/C=C/C(=N/N(C)c1ccccc1)c1ccccc1 | 2.75% (inactive) |
| Fc1ccc(C=C2c3ccccc3-c3ccccc32)cc1 | 18.4% (inactive) |
| COC(=O)Nc1nc2ccc(-n3c(C)nc4ccccc4c3=O)cc2[nH]1 | 6.35% (inactive) |
| CCOC(=O)c1sc(N)nc1O | -3.75% (inactive) |
| COc1ccccc1NC(=O)Cc1nc(=O)[nH]c(=O)[nH]1 | 3.5% (inactive) |
| CCCCCCCCSC(SCCCCCCCC)=C1C(=O)N(c2ccccc2)N=C1C | 2.2% (inactive) |
| NC(=O)/C(=N/O)c1ccccc1 | 1.7% (inactive) |
| O=C1CN(CCN2CCCCC2)CC(=O)N2CCCCN12 | -8.65% (inactive) |
| CC1=NOC(=O)/C1=C/c1ccc(C)cc1 | 23.4% (inactive) |
| CC(=O)Nc1ccc(S(=O)(=O)c2ccc(NC(C)=O)cc2)cc1 | -48.5% (inactive) |
| CCN(CC)CCOc1cccc(Oc2ccccc2)c1 | 72.8% (active) |
| COc1cccc2c1c1ccc3c(c1n2C)C(=O)C=CC3=O | 21.9% (inactive) |
| CCn1c(=O)c2[nH]c(-n3c(Cl)nc4c3c(=O)n(CC)c(=O)n4CC)nc2n(CC)c1=O | 2.9% (inactive) |

| Structure (SMILES) | growth inhibition |
| --- | --- |
| C/C(=N\NS(=O)(=O)c1ccc(C)cc1)P(=O)(O)O | -24.7% (inactive) |
| Cc1ccc2ccccc2[n+]1CC(=O)c1ccc([N+](=O)[O-])cc1 | -9.3% (inactive) |
| COc1ccc(NC(=O)CCc2cc(C(C)(C)C)n[nH]2)cc1 | -3.8% (inactive) |
| CS/C(=C\c1ccc2cc(C)ccc2[n+]1C)N1CCOCC1 | -16% (inactive) |
| C=C(CN(C)C)c1ccccn1 | -2.3% (inactive) |
| CC(C)(C)c1cc(C(=O)O)c2c(c1)C(=O)OC2(c1ccccc1)c1ccccc1C(=O)O (stereo not given) | 5.6% (inactive) |
| Cc1cc(=O)oc2c(CNC(CC(C)C)C(=O)O)c(O)ccc12 (stereo not given) | -46.6% (inactive) |
| COC(=O)CC(C)N(c1cccc(Cl)c1)S(=O)(=O)c1ccc(C)cc1 (stereo not given) | 76.3% (active) |
| CC(=C/c1ccccc1)/C=C1/NC(=S)N(CN2CCCCCC2)C1=O | 19.9% (inactive) |
| Cc1cc(NCCN(C)C)nc(Nc2ccc(Cl)cc2)n1 | 31.6% (inactive) |
| CC(CCC(=O)O)[C@H]1CCC2[C@@H]3CC[C@@H]4CC(O)CC[C@]4(C)C3CC[C@@]21C (stereo not given in full) | -13.8% (inactive) |
| CC/C(C=O)=C\NC(=O)Nc1ccccc1 | 0.8% (inactive) |
| C=CCNC(=O)CCCCCCC/C=C\CCCCCCCC | -1.45% (inactive) |
| N#C/C(=C\c1cccs1)C(=O)c1ccco1 | 24.1% (inactive) |
| c1ccc2c(c1)OP1(=NP3(=NP4(=NP5(=N1)Oc1ccccc1-c1ccccc1O5)Oc1ccccc1-c1ccccc1O4)Oc1ccccc1-c1ccccc1O3)Oc1ccccc1-2 | -30.5% (inactive) |
| CN(C)C(=O)C1Cc2ccccc2CC1C(=O)N(C)C (stereo not given) | 0.85% (inactive) |
| CCCCCC(O)(CCCC)CCCC | -14.3% (inactive) |
| COc1cc(OC)c(C(=O)/C=C/c2ccncc2)cc1C(=O)O | 16.2% (inactive) |
| C[C@H]1CC[C@@H](C(C)(C)O)CC2=C1CC[C@@H]2C | -13.2% (inactive) |
| Cn1c(N2CCCC2)c(C=O)c(=O)n(C)c1=O | 8.6% (inactive) |
